This is part of a sample that, as a whole, favours compounds with a hit. Of some 79,000 tested, about 15% had one in any assay. Activity calls are given as the source filed them. Rule as the data show it: active = growth inhibition above about 70%; inactive = the rest.
Columns and labels:
[1] = NCI Yeast Anticancer Drug Screen. Data for the mec2-1 strain (AID 157); settings: S. cerevisiae mec2-1 strain, hits give high values
Outline: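 Growth inhibition is read against vehicle-treated controls after compound exposure of the mec2-1 yeast strain, which is defective in DNA damage repair or cell cycle control.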

[2] = NCI Yeast Anticancer Drug Screen. Data for the rad14 strain (AID 159);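 also: 0% = growth of vehicle-treated control cultures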; settings: S. cerevisiae rad14 strain growth inhibition, hits give high values
Outline: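 Yeast cells carrying a defined DNA-repair defect were exposed to compounds, and growth inhibition was calculated relative to vehicle-treated control cultures.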

[3] = NCI Yeast Anticancer Drug Screen. Data for the sgs1 mgt1 strain (AID 161);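 also: 0% = growth of cultures given vehicle only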; settings: S. cerevisiae sgs1 mgt1 strain, hits give high values
Outline: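 Percent growth inhibition was derived by comparing compound-exposed mutant yeast with vehicle-exposed cultures. The strain carries alterations in DNA damage repair.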

[4] = NCI Yeast Anticancer Drug Screen. Data for the CLN2oe strain (AID 163);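 also: 0% = growth of vehicle-only control cultures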; settings: S. cerevisiae CLN2oe strain, hits give high values
Outline: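 Compound-treated yeast; growth vs vehicle ctrl = % inhibition. Genetically altered strain (cell-cycle control).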

[5] = NCI Yeast Anticancer Drug Screen. Data for the cln2 rad14 strain (AID 165);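 also: 0% = growth equal to vehicle treated cultures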; settings: S. cerevisiae cln2 rad14 strain, hits give high values
Outline: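 Growth inhibition, relative to vehicle-treated controls, is the read-out. The test organism is a yeast strain with defined genetic alterations, cln2 rad14.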

[6] = NCI Yeast Anticancer Drug Screen. Data for the bub3 strain (AID 167); settings: S. cerevisiae bub3 mutant strain, hits give high values
Outline: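 Compounds were applied to a genetically altered yeast strain carrying a cell-cycle control defect. Growth inhibition was scored against vehicle-treated controls.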

[7] = NCI Yeast Anticancer Drug Screen. Data for the wt2 strain (AID 169);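 also: 0% = growth of vehicle-treated yeast cultures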; settings: S. cerevisiae wt2 strain growth inhibition, hits give high values
Outline: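 Compound exposure of yeast; growth compared with vehicle controls; inhibition reported.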

[8] = NCI Yeast Anticancer Drug Screen. Data for the mlh1 strain (AID 171);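 also: 0% = growth of vehicle-treated control cultures of the same strain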; settings: S. cerevisiae mlh1 strain growth inhibition, hits give high values
Outline: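 Compounds are applied to a genetically altered yeast strain, and its growth is compared with that of vehicle-treated cultures to give percent inhibition.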

[9] = NCI Yeast Anticancer Drug Screen. Data for the sgs1 strain (AID 173);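 also: 0% = growth of vehicle-only control cultures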; settings: S. cerevisiae sgs1 mutant, hits give high values
Outline: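 Compounds applied to genetically altered yeast; growth compared with vehicle-treated cultures to give % inhibition.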

[10] = NCI Yeast Anticancer Drug Screen. Data for the mlh1 rad18 strain (AID 175); settings: S. cerevisiae mlh1 rad18 strain growth inhibition, hits give high values
Outline: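 Cells of a genetically altered yeast strain, deficient in DNA damage repair, were treated with compound. Their growth was then compared with that of vehicle-treated cultures to give inhibition.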

[11] = NCI Yeast Anticancer Drug Screen. Data for the rad18 strain (AID 177); settings: S. cerevisiae rad18 mutant growth inhibition, hits give high values
Outline: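 Compounds are applied to a repair-deficient yeast strain, and growth is compared with that of vehicle-treated cultures to give percent inhibition.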

[12] = NCI Yeast Anticancer Drug Screen. Data for the rad52 strain (AID 147);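 also: 0% = growth of vehicle-treated control cultures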; settings: S. cerevisiae rad52 mutant growth inhibition, hits give high values
Outline: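 DNA repair-defective yeast; compound exposure; growth scored against vehicle controls.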

[13] = NCI Yeast Anticancer Drug Screen. Data for the rad50EPP+ strain (AID 151);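 also: 0% = growth of vehicle-treated control cultures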; settings: S. cerevisiae rad50 mutant strain, hits give high values
Outline: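 rad50EPP+ yeast treated with test compounds. Readout: growth vs vehicle control.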

[14] = NCI Yeast Anticancer Drug Screen. Data for the mgt1 strain (AID 153); settings: S. cerevisiae mgt1 mutant growth inhibition, hits give high values
Outline: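 Growth inhibition relative to vehicle controls was scored for the mgt1 yeast strain after compound exposure.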

[15] = NCI Yeast Anticancer Drug Screen. Data for the rad50 strain (AID 155);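 also: 0% = growth of vehicle-only cultures of the same strain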; settings: S. cerevisiae rad50 strain growth inhibition, hits give high values
Outline: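 Yeast carrying a defined DNA repair defect were exposed to test compounds, and growth was compared with vehicle-treated controls to give percent inhibition.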

[16] = NCI Yeast Anticancer Drug Screen. Data for the wt1 strain (AID 149);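 also: 0% = growth of vehicle-treated wt1 cultures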; settings: S. cerevisiae wt1 strain (SPY 50644) growth inhibition, hits give high values
Outline: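 Yeast wt1 strain exposed to compounds; growth inhibition measured relative to vehicle-treated controls.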

[17] = at 5.0 µM (retest, dose inferred, filed as 0.5)
[18] = at 50.0 µM (retest, dose inferred, filed as 5.0)

Measured: growth inhibition

COc1nc2c(c(=O)n1C)N=C(c1ccccc1)[C@H](C(CC(=O)c1ccccc1)c1ccccc1)C(c1ccccc1)N2 (some centres undefined)
inactive: [1]; at 100.0 µM 34% | [2]; at 1.2 µM -1% | [2]; at 3.7 µM -10% | [2]; at 11.0 µM -1% | [2]; at 33.0 µM 31% | [2]; at 100.0 µM 57% | [3]; [17] -14% | [3]; [18] 35% | [3]; at 50.0 µM 53.7% | [4]; at 1.2 µM 10% | [4]; at 3.7 µM 1% | [4]; at 11.0 µM 4% | [4]; at 33.0 µM 13% | [4]; at 100.0 µM 43% | [5]; [17] 2% | [5]; [18] -15% | [5]; at 50.0 µM 7.8% | [6]; at 1.2 µM -11% | [6]; at 3.7 µM -34% | [6]; [17] 0% | [6]; at 11.0 µM 9% | [6]; at 33.0 µM 18% | [6]; [18] 23% | [6]; at 50.0 µM 36.4% | [6]; at 100.0 µM 41% | [7]; at 1.2 µM -8% | [7]; at 3.7 µM -8% | [7]; at 11.0 µM -7% | [7]; at 33.0 µM 22% | [7]; at 100.0 µM 46% | [8]; at 1.2 µM -53% | [8]; at 3.7 µM -38% | [8]; at 11.0 µM -9% | [8]; at 33.0 µM 34% | [8]; at 100.0 µM 60% | [9]; at 1.2 µM -9% | [9]; at 3.7 µM -10% | [9]; at 11.0 µM 23% | [9]; at 33.0 µM 40% | [10]; [17] 14% | [10]; [18] 35% | [10]; at 50.0 µM 20.1% | [11]; at 1.2 µM 37% | [11]; at 3.7 µM 47% | [11]; at 11.0 µM 50% | [11]; at 33.0 µM 46% | [11]; at 100.0 µM 67%
active: [9]; at 100.0 µM 71%

CCN(CC)Cc1cc(Nc2c3ccccc3nc3c2[nH]c2ccccc23)cc(CN(CC)CC)c1O
inactive: [12]; at 1.2 µM 32% | [12]; at 3.7 µM 21% | [12]; at 11.0 µM 12% | [12]; at 33.0 µM 7% | [12]; at 100.0 µM 18% | [13]; at 1.2 µM 3% | [13]; at 3.7 µM 1% | [13]; at 11.0 µM 3% | [13]; at 33.0 µM 2% | [13]; at 100.0 µM 13% | [14]; at 1.2 µM -3% | [14]; at 3.7 µM -3% | [14]; at 11.0 µM -3% | [14]; at 33.0 µM -16% | [14]; at 100.0 µM 1% | [15]; at 1.2 µM 25% | [15]; at 3.7 µM 7% | [15]; [17] -3% | [15]; at 11.0 µM -4% | [15]; at 33.0 µM 10% | [15]; [18] 10% | [15]; at 50.0 µM 17.8% | [15]; at 100.0 µM 23% | [1]; at 1.2 µM 2% | [1]; at 3.7 µM 1% | [1]; [17] -2% | [1]; at 11.0 µM -1% | [1]; at 33.0 µM 2% | [1]; [18] 15% | [1]; at 50.0 µM 21.3% | [1]; at 100.0 µM 5% | [2]; at 1.2 µM -1% | [2]; at 3.7 µM -3% | [2]; at 11.0 µM -1% | [2]; at 33.0 µM 2% | [2]; at 100.0 µM 8% | [3]; [17] -5% | [3]; [18] 1% | [3]; at 50.0 µM -10.1% | [4]; at 1.2 µM -5% | [4]; at 3.7 µM -3% | [4]; at 11.0 µM 1% | [4]; at 33.0 µM 3% | [4]; at 100.0 µM 7% | [5]; [17] 48% | [5]; [18] 61% | [5]; at 50.0 µM 66% | [6]; at 1.2 µM -2% | [6]; at 3.7 µM -4% | [6]; [17] 16% | [6]; at 11.0 µM -3% | [6]; at 33.0 µM -3% | [6]; [18] 38% | [6]; at 50.0 µM -10.2% | [6]; at 100.0 µM 0% | [7]; at 1.2 µM -1% | [7]; at 3.7 µM -2% | [7]; at 11.0 µM -4% | [7]; at 33.0 µM -2% | [7]; at 100.0 µM 1% | [8]; at 1.2 µM 1% | [8]; at 3.7 µM 2% | [8]; at 11.0 µM 1% | [8]; at 33.0 µM 1% | [8]; at 100.0 µM 7% | [9]; at 1.2 µM 6% | [9]; at 3.7 µM 3% | [9]; at 11.0 µM -2% | [9]; at 33.0 µM -2% | [9]; at 100.0 µM 0% | [10]; [17] 13% | [10]; [18] 16% | [10]; at 50.0 µM -11.6% | [11]; at 1.2 µM 16% | [11]; at 3.7 µM 9% | [11]; at 11.0 µM -2% | [11]; at 33.0 µM -11% | [11]; at 100.0 µM -7%

Oc1ccc2c(c1)C(O)CCCC2 (centres undefined)
inactive: [12]; at 1.2 µM 5% | [12]; at 3.7 µM 9% | [12]; at 11.0 µM 25% | [12]; at 33.0 µM 38% | [16]; at 1.2 µM -3% | [16]; at 3.7 µM -7% | [16]; at 11.0 µM -4% | [16]; at 33.0 µM -1% | [16]; at 100.0 µM 18% | [13]; at 1.2 µM 10% | [13]; at 3.7 µM 25% | [13]; at 11.0 µM 40% | [13]; at 33.0 µM 53% | [15]; at 1.2 µM 4% | [15]; at 3.7 µM 16% | [15]; [17] 31% | [15]; at 11.0 µM 28% | [15]; at 33.0 µM 46% | [1]; at 1.2 µM -3% | [1]; at 3.7 µM -1% | [1]; [17] 6% | [1]; at 11.0 µM 2% | [1]; at 33.0 µM 7% | [1]; at 50.0 µM 58.6% | [1]; at 100.0 µM 46% | [2]; at 1.2 µM 5% | [2]; at 3.7 µM 13% | [2]; at 11.0 µM 23% | [2]; at 33.0 µM 43% | [3]; [17] 65% | [3]; at 50.0 µM 34.1% | [5]; [17] 0% | [5]; [18] 36% | [5]; at 50.0 µM 35.4% | [6]; at 1.2 µM -9% | [6]; at 3.7 µM -8% | [6]; [17] 30% | [6]; at 11.0 µM -9% | [6]; at 33.0 µM -2% | [6]; at 50.0 µM 66.2% | [6]; at 100.0 µM 35% | [7]; at 1.2 µM -5% | [7]; at 3.7 µM -4% | [7]; at 11.0 µM 25% | [7]; at 33.0 µM 4% | [7]; at 100.0 µM 69% | [8]; at 1.2 µM 2% | [8]; at 3.7 µM 10% | [8]; at 11.0 µM 15% | [8]; at 33.0 µM 29% | [9]; at 1.2 µM 5% | [9]; at 3.7 µM 19% | [9]; at 11.0 µM 24% | [9]; at 33.0 µM 43% | [11]; at 1.2 µM 2% | [11]; at 3.7 µM 10% | [11]; at 11.0 µM 20% | [11]; at 33.0 µM 36%
active: [12]; at 100.0 µM 86% | [13]; at 100.0 µM 71% | [15]; [18] 97% | [15]; at 50.0 µM 77.8% | [15]; at 100.0 µM 91% | [1]; [18] 82% | [2]; at 100.0 µM 95% | [3]; [18] 98% | [6]; [18] 96% | [8]; at 100.0 µM 90% | [9]; at 100.0 µM 93% | [10]; [17] 87% | [10]; [18] 99% | [10]; at 50.0 µM 86.8% | [11]; at 100.0 µM 90%

From PubChem BioAssay (NCI)
